6 compounds from PubChem BioAssay (NCATS) can be followed below.

The structures appear in SMILES notation. Unmarked numbers belong to inactive results. Results filed as inconclusive are left out. Active and inactive are the calls of the source. Unless noted, calls follow the shape of the dose curve; as a rule, active = well fitted curve in the direction sought with a large enough effect; inconclusive = small, poorly fitted or top-dose-only effect, or another doubt; inactive = no such curve, though single readings can be large; an effect the other way counts as inactive or inconclusive. Some results are limits rather than exact numbers.

The target of assay [1] is Lysosomal acid glucosylceramidase (Homo sapiens) (UniProt P04062). Nature of the assay: Glucocerebrosidase-p2 (AID 348; in the data active = potency below about 10 µM; also: potency is read from the fitted curve at half-maximal effect). The conditions noted are these: purified GBA, blue fluorogenic substrate, 40 min. The essentials:
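Normal human glucocerebrosidase (0.2 nM) with blue fluorogenic substrate (80 uM final) in citrate/phosphate pH 5.9 with 10mM sodium taurocholate, 0.01% tween-20; 40 min RT, NaOH/glycine stop; fluorescence Ex 365/Em 440; AC50 from a titration from 0.6 nM upwards.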

Assay [2] can be described thus: AP1 Signaling Pathway (AID 357; active = well fitted curve in either direction with a large enough effect, not every such curve was filed as active;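 also: ME-180 reporter cells stimulated with EGF at its EC50 level; % is scaled to controls: 0 for no effect and ±100 for the full control effect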). The conditions noted are these: ME-180 AP-1-bla reporter, EGF-induced, beta-lactamase ratio, 5 h; at 7.69 µM (top of the series) unless noted. In outline:
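In this screen, ME-180 cells in Opti-MEM with 0.5% dialyzed FBS received EC50 EGF and compound titrations for 5 h. AP-1 reporter beta-lactamase was detected via CCF4 ratio, giving AC50 for positive and negative modulators.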

The target in assay [3] is Cytochrome P450 1A2 (Homo sapiens) (UniProt P05177). Nature of the assay: p450-cyp1a2 (AID 410; calls by dose curve; also: potency is read from the fitted curve at half-maximal effect). The note with it: recombinant CYP1A2, luciferin-ME demethylation, luminescence; series mostly up to 57 µM. The essentials:
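20nM CYP1A2, 100uM Luciferin-ME (=Km), 100mM KPO4; cpd 10 min RT; +NADPH regen, 60 min RT; stop/detect 20 min; luminescence. Normalized to furafylline 57 uM = full inhibition.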

Assay [4] is described as follows: NFAT Signaling Pathway (AID 444; active = well fitted curve in either direction with a large enough effect, not every such curve was filed as active;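 also: carbachol stimulus at about its EC50 of 1 µM final; % is scaled to controls: 0 for no effect and ±100 for the full control effect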). The conditions noted are these: Jurkat NFAT-bla M1, carbachol, beta-lactamase ratio, 5 h; at 7.69 µM (top of the series) unless noted. In outline:
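Read-out: CCF4 FRET ratio (460 nm/530 nm) after 1 h RT dye loading, used for %activity and AC50 from titration series. Cells: Jurkat NFAT-β-lactamase/M1 line, treated with compound plus 1 uM carbachol for 5 h, 37 °C.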

A short description of assay [5]: Stat Signaling Pathway (AID 446; active = well fitted curve in either direction with a large enough effect, not every such curve was filed as active;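 also: ME-180 cervical cancer cells given 40 pM IL-6 alongside compound; SIE-controlled beta-lactamase reporter measured as 460/530 nm FRET emission ratio; % is scaled to controls: 0 for no effect and ±100 for the full control effect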). The note with it: ME-180 (cervical carcinoma) SIE beta-lactamase reporter, IL-6 stimulated, 5 h; at 7.69 µM (top of the series) unless noted. In outline: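 Emission at 460 and 530 nm (excitation 405 nm) reports SIE-controlled beta-lactamase in ME-180 cells. Cells received compound with 40 pM IL-6 for 5 hrs at 37 C; data scaled between 300 pM IL-6 and 125 nM JAK-inhibitor controls.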

For assay [6], the target named is Glucocorticoid receptor (Homo sapiens) (UniProt P04150). As to the kind of experiment: GR-GFP Redistribution (AID 450;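 active = compounds whose dose series gives a full or clear partial fitted curve of increased nuclear translocation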; also: potency is read from the fitted curve at half-maximal effect). The note with it: U2OS GR-GFP nuclear translocation, laser cytometry, 2 h.
Assay [7] has the same target. Nature of the assay: GR-EFC Redistribution (AID 451; calls by dose curve; also: potency is read from the fitted curve at half-maximal effect). The conditions noted are these: CHO-K1 GR-EFC translocation, beta-gal luminescence, 2 h. In outline:
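Translocation of GR-ED fusion to nuclear EA restores b-gal, read by luminescence after 1 h room-temperature detection. Engineered CHO-K1 biosensor cells, 1,000/well, exposed 2 h at 37 C to titrations up to 46 uM final.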

The target in assay [8] is Mitogen-activated protein kinase 10 (Mus musculus) (UniProt Q61831). Nature of the assay: JNK3 AlphaScreen Assay (AID 530; active = well fitted curve in either direction with a large enough effect, not every such curve was filed as active;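 also: kinase came from lysate of stimulated human HepG2 cells; signal reports phosphorylation of biotinylated GST-cJun 1-79 at Ser73 with 10 µM ATP; % is scaled to controls: 0 for no effect and ±100 for the full control effect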). The note with it: JNK3 lysate, c-Jun phosphorylation; series mostly up to 57.1 µM. The essentials:
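Kinase buffer: 20 mM Tris-HCl pH 7.6, 10 mM MgCl2, 1 mM DTT, 0.1 mM Na3VO4, 0.01% Tween-20; ATP 10 uM. Substrate biotin-GST-cJun(1-79), enzyme from activated HepG2 lysates. Detection by Ser73 phospho-antibody AlphaScreen.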
A general note: Bead proximity is the source of the signal in Alpha formats.

Assay [9] deals with 3',5'-cyclic-AMP phosphodiesterase 4B (Homo sapiens) (UniProt Q07343). As to the kind of experiment: qHTS Assay for Inhibitors of PDE-IV (AID 607; active = well fitted activation curve with a large enough effect in the main read-out, with a control signal flat, not every such curve was filed as active; also: potency is read from the fitted curve at half-maximal effect). The note with it: HEK293 ACTOne CNG channel cells, membrane potential fluorescence; series mostly up to 22.9 µM. The essentials: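 The readout is membrane depolarisation from a cAMP-sensing CNG channel, detected with a potential dye at ex 535/em 590. Cells were HEK293-derived (endogenous PDE-IV) at 1000 cells/well, titrated up to 22.9 uM final.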

In assay [10] the target is Dual specificity protein kinase CLK4 (Homo sapiens) (UniProt Q9HAZ1). Nature of the assay: qHTS Assay for Inhibitors of CDC-like Kinase 4 (Kinase-Glo Assay) (AID 1770). Also: nearly all actives have a fitted effect of over 65% in size. Also: potency is read from the fitted curve at half-maximal effect. The note with it: recombinant Clk4, Kinase-Glo ATP depletion luminescence; series mostly up to 66.7 µM. The essentials: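 Inhibition was judged from remaining ATP, measured by Ultra-Glo luciferase bioluminescence after Clk4 (25 nM) had acted on RS peptide at 1 uM ATP for 4.5 hours, room temperature.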
A general note: In qHTS, concentration-response curves come from the screen itself.

The target is the same in assay [11]. Nature of the assay: qHTS Assay for Inhibitors of CDC-like Kinase 4 (ADP-Glo Assay) (AID 1771). Also: nearly all actives have a fitted effect of over 70% in size. Also: potency is read from the fitted curve at half-maximal effect. The note with it: recombinant CLK4, ADP-Glo luminescence; series mostly up to 80 µM. In outline: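 25 nM Clk4, 100 uM RS peptide, 1 uM ATP (final); 2 mM MgCl2, 0.5 mM EGTA, 2.5 mM DTT, 0.01% Triton X-100; 1 hr RT. ADP-Glo readout: ATP depletion 45 min, conversion/luciferase 30 min, luminescence.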

Assay [12] has the same target. Nature of the assay: qHTS Assay for Inhibitors of CDC-like Kinase 4 (ADP-FP Assay) (AID 1795). Also: nearly all actives have a fitted effect of over 60% in size. Also: potency is read from the fitted curve at half-maximal effect. The note with it: Transcreener ADP fluorescence polarization; series mostly up to 50 µM. In outline:
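Inhibition of ADP formation by 6.25 nM Clk4 is measured using 1 uM ATP and 100 uM RS repeat peptide over one hour. Produced ADP displaces a fluorescent tracer from antibody, lowering polarization.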

The target of assay [13] is Ubiquitin carboxyl-terminal hydrolase 1 (Homo sapiens) (UniProt O94782). Nature of the assay: Inhibitors of USP1/UAF1: Pilot qHTS (AID 504865).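 Also: rhodamine fluorescence freed from ubiquitin-rhodamine substrate followed over time; top concentration of the series differs between compounds; % is scaled to controls: 0 for no effect and ±100 for the full control effect; nearly all actives have a fitted effect of over 35% in size.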 The note with it: purified USP1/UAF1, Ub-rhodamine cleavage fluorescence; series mostly up to 54.9 µM. The essentials:
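Kinetic fluorescence assay: 1nM USP1/UAF1, 15 min compound preincubation, then 150nM Ub-Rho; 480/540 nm.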

A short description of assay [14]: Primary qHTS for small molecule stabilizers of the endoplasmic reticulum resident proteome: Secreted ER Calcium Modulated Protein (SERCaMP) assay (AID 1508630). Also: % is scaled to controls: 0 for no effect and ±100 for the full control effect. The note with it: SH-SY5Y GLuc-SERCaMP (Gaussia luciferase released on ER calcium loss) secretion, thapsigargin, luminescence; series mostly up to 38.4 µM. The essentials:
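The SH-SY5Y reporter protocol was run at 3 concentrations up to 38.3 uM (primary) or 11 concentrations (follow-up): 16 h compound, 100 nM thapsigargin for 4 h, then extracellular luciferase luminescence.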

Assay [15] concerns the target Cytochrome P450 3A4 (Homo sapiens) (UniProt P08684). Nature of the assay: qHTS Assay for Inhibitors and Substrates of Cytochrome P450 3A4 (AID 884). Also: potency is read from the fitted curve at half-maximal effect; nearly all actives have a fitted effect of over 50% in size. The note with it: recombinant CYP3A4, Luciferin-PPXE luminescence; series mostly up to 57.1 µM. In outline: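 Luminescent readout of luciferin produced by CYP3A4 (20 nM) dealkylation of Luciferin-PPXE, 25 uM (its KM). NADPH-driven reaction ran 60 min at RT after 10 min compound preincubation; data scaled to 57 uM ketoconazole as 100% inhibition.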

The target is the same in assay [16]. Nature of the assay: qHTS Assay for Activators of Cytochrome P450 3A4 (AID 885). Also: nearly all actives have a fitted effect of over 65% in size. The note with it: recombinant CYP3A4, Luciferin-PPXE luminescence, 60 min; series mostly up to 57.1 µM. In outline:
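Activators are scored by enhanced luminescence from CYP3A4 conversion of luciferin-PPXE (25uM, equal to KM) to luciferin, after 60 min at RT with an NADPH-regenerating system.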

The target of assay [17] is Cytochrome P450 2D6 (Homo sapiens) (UniProt P10635). As to the kind of experiment: qHTS Assay for Inhibitors and Substrates of Cytochrome P450 2D6 (AID 891). Also: potency is read from the fitted curve at half-maximal effect; nearly all actives have a fitted effect of over 60% in size. The conditions noted are these: recombinant CYP2D6, luciferin-ME EGE luminescence; series mostly up to 57.1 µM. In outline:
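Luminescent read-out of luciferin formed by 5 nM human CYP2D6 demethylating 30 uM Luciferin-ME EGE (Km level) over 60 min at room temperature after NADPH regeneration addition. Data normalized to full inhibition by 1.43 uM quinidine.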

Assay [18] addresses Rap guanine nucleotide exchange factor 3 (Homo sapiens) (UniProt O95398). Nature of the assay: Confirmatory qHTS for agonist of cAMP-regulated guanine nucleotide exchange factor 3 (EPAC1) (AID 1645881).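 Also: EPAC1 catalysed release of BODIPY-GDP from Rap1B seen as fluorescence loss; 100% = effect of cAMP agonist control; nearly all actives have a fitted effect of over 75% in size.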 The note with it: EPAC1 Rap1B BODIPY-GDP exchange fluorescence; series mostly up to 154 µM.
In assay [19] the target is Rap guanine nucleotide exchange factor 4 (Homo sapiens) (UniProt Q8WZA2). As to the kind of experiment: Confirmatory qHTS for agonist of cAMP-regulated guanine nucleotide exchange factor 4 (EPAC2) (AID 1645884).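 Also: nucleotide exchange releases bodipy-GDP from Rap1 and this lowers its fluorescence; % is scaled to controls: 0 for no effect and ±100 for the full control effect; nearly all actives have a fitted effect of over 65% in size.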 The note with it: EPAC2 GEF activity, Rap1B-BODIPY-GDP fluorescence; series mostly up to 154 µM.

Chain of Ubiquitin carboxyl-terminal hydrolase 1 (Homo sapiens) (O94782 whole entry, looked up): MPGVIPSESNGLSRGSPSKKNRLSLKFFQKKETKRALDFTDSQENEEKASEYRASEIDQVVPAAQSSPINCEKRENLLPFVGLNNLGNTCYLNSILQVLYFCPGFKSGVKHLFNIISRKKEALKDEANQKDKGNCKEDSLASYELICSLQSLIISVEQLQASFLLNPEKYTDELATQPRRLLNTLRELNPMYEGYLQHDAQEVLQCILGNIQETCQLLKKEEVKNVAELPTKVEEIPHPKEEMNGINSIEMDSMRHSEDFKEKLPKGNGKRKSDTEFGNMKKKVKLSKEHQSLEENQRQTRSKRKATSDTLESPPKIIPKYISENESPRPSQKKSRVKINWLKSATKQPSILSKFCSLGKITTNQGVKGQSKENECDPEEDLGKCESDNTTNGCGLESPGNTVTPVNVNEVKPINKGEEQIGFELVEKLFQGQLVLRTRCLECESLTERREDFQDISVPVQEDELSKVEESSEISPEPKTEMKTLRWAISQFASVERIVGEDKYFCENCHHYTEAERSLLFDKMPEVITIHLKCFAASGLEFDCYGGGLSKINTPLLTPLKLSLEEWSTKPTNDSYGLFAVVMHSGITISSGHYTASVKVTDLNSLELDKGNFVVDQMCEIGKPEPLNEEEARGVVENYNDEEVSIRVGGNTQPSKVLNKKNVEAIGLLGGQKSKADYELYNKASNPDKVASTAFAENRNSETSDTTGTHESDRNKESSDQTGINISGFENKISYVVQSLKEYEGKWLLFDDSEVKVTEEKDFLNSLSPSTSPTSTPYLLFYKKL
Chain of 3',5'-cyclic-AMP phosphodiesterase 4B (Homo sapiens) (Q07343 whole entry, looked up): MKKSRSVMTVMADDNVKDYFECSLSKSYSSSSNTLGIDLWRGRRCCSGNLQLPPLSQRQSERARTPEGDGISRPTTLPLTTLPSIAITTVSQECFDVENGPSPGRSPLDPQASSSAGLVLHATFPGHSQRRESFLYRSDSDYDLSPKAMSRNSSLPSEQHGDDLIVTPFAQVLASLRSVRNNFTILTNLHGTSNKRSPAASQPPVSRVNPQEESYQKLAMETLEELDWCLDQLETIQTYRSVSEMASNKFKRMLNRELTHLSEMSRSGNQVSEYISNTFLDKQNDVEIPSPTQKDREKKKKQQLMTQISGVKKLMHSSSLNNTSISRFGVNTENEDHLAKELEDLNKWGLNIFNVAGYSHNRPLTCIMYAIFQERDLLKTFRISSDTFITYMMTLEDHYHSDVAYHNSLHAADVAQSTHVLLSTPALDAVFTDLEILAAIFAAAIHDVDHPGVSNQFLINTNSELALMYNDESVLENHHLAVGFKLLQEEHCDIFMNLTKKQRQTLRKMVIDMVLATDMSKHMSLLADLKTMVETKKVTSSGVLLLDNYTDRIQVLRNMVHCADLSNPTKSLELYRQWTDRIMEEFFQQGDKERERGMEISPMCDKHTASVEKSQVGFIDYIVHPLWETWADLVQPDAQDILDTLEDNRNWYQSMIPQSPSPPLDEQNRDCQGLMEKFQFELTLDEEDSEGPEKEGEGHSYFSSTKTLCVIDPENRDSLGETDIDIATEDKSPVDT
Chain of Lysosomal acid glucosylceramidase (Homo sapiens) (P04062 whole entry, looked up): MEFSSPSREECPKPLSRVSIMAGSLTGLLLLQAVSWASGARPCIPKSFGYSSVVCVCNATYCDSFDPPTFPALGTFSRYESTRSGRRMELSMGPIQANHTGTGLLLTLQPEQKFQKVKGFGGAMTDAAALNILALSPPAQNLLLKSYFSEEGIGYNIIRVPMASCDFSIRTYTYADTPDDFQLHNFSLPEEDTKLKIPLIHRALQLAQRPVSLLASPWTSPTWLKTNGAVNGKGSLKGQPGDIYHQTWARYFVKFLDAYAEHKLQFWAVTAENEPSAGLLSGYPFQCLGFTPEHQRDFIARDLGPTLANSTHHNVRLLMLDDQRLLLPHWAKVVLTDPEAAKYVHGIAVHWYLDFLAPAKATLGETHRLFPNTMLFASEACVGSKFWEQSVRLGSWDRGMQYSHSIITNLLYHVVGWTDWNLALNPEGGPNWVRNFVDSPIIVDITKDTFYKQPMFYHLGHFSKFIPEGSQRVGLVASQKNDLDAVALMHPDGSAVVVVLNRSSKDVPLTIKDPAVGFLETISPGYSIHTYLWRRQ
Chain of Glucocorticoid receptor (Homo sapiens) (P04150 whole entry, looked up): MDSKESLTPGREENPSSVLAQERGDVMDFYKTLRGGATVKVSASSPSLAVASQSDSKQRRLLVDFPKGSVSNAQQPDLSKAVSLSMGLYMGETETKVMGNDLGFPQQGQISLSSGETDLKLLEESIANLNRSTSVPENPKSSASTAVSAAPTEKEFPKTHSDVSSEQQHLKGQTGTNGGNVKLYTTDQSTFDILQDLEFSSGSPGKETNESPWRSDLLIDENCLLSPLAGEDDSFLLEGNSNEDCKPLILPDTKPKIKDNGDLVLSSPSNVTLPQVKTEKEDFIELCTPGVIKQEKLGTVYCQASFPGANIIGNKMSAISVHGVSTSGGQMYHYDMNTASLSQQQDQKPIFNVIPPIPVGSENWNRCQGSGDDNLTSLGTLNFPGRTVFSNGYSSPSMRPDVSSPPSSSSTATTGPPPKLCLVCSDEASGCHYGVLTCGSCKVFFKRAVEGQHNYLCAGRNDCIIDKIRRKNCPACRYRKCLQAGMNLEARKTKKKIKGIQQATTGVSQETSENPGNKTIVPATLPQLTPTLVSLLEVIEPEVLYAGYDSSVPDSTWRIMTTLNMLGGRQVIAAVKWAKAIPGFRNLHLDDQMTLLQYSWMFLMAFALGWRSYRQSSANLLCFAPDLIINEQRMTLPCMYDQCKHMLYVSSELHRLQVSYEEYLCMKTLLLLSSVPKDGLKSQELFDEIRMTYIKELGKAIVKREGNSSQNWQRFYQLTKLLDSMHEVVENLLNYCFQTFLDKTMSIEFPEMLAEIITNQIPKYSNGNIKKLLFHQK
Chain of Dual specificity protein kinase CLK4 (Homo sapiens) (Q9HAZ1 whole entry, looked up): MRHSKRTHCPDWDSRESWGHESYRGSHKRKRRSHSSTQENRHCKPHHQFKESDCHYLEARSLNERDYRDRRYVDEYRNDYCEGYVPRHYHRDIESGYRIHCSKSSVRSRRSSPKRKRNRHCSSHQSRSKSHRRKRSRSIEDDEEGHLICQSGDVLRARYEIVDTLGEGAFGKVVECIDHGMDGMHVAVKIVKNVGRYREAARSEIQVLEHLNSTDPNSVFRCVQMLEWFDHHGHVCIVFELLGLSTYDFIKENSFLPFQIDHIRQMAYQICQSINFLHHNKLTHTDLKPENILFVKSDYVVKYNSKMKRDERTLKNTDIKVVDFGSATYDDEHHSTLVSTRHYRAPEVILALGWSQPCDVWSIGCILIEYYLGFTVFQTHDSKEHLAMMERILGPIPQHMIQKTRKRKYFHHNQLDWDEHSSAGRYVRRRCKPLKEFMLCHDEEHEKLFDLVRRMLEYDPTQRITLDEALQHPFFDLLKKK
Chain of Cytochrome P450 1A2 (Homo sapiens) (P05177 whole entry, looked up): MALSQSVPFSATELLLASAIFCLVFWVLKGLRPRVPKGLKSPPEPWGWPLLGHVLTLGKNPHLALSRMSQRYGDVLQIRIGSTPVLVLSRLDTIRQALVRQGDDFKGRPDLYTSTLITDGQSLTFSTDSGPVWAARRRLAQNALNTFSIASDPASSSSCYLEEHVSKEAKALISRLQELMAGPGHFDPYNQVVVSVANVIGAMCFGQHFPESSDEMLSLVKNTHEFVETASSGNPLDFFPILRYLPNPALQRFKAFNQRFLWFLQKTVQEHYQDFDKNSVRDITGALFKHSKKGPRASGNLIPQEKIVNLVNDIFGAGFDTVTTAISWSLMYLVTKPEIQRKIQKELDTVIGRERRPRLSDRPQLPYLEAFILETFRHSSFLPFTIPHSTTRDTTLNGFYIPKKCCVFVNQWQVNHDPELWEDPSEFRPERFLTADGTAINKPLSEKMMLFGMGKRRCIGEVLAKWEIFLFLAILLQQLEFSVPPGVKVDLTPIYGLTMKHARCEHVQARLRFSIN
Chain of Cytochrome P450 3A4 (Homo sapiens) (P08684 whole entry, looked up): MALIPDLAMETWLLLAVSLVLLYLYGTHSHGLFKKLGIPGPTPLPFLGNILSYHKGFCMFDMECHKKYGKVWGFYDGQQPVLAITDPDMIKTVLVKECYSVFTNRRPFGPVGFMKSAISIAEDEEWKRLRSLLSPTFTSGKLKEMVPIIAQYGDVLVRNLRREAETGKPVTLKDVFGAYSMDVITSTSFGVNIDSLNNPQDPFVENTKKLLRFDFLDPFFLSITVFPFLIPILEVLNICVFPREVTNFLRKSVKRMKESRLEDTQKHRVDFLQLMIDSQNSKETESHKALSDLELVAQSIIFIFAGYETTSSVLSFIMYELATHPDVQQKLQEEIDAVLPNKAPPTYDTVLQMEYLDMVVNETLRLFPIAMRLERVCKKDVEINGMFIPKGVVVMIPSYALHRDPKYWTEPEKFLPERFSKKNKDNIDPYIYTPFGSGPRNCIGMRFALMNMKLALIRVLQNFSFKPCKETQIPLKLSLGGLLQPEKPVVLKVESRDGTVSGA
Chain of Cytochrome P450 2D6 (Homo sapiens) (P10635 whole entry, looked up): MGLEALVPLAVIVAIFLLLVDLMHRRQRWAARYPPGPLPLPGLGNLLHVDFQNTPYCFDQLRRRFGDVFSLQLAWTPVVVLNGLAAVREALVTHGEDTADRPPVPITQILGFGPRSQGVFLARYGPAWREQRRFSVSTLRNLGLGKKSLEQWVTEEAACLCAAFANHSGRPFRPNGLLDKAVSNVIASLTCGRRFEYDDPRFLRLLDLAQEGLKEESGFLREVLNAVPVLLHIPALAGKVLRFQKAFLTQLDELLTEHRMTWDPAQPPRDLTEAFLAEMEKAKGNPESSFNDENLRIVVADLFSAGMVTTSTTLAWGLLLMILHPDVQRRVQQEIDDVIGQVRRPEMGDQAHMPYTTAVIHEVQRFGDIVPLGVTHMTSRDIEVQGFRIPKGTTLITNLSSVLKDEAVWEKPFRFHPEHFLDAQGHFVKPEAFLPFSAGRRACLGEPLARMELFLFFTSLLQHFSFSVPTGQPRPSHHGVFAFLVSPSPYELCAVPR

For `COCCn1c(=O)c(-c2ccccc2)nc2cncnc21`, the Potency in [1] was above 11.4 µM; in assay [3], 0.794 µM (active); in assay [6], above 9.22 µM; in assay [7] it was above 46 µM. Moreover, the activity change, negative = inhibition in assay [2] is -9.61%; in assay [4] it was -5.89%. The activity, negative = inhibition in assay [5] was -10.2%. In addition, the Potency entry in assay [8], in assay [9], in assay [10], in assay [11], in assay [12] and in [13] was “inactive” each time. In addition, the result in assay [14] was inactive.

With `CN(Cc1ccco1)c1cc(-c2cccc(NS(C)(=O)=O)c2)ncn1`, the Potency in assay [1] is above 11.4 µM; in [3], 3.98 µM (active); in [6], above 46 µM; in assay [7] it was above 46 µM; in [10], 11.2 µM (active); in assay [11] it was 8.91 µM (active). Moreover, the activity change, negative = inhibition in assay [2] is 10.2%; in [4], -5.51%. In addition, the activity, negative = inhibition in assay [5] is 11.3%. The Potency entry in [8], in [9], in assay [12] and in assay [13] was “inactive” each time. Also, the result in [14] was inactive.

For the compound `COc1ncc2ncc(=O)n(C3CC3)c2n1`, the Potency is above 11.4 µM in assay [1]; 10 µM (active) in [3]; above 9.22 µM in assay [6]; above 46 µM in assay [7]; 1.58 µM (active) in assay [9]. Further, the activity change, negative = inhibition was -1.23% in [2] and -8.58% in assay [4]. The activity, negative = inhibition in assay [5] is 6.59%. Moreover, the Potency result in assay [8], in [10], in [11], in assay [12] and in assay [13] was “inactive” each time. Besides, the result in assay [14] was inactive.

On to `COc1cccc(-c2nccc(NCc3cccs3)n2)c1`, for which the Potency in assay [1] was above 11.4 µM; in assay [3], 0.2 µM (active); in assay [6], above 46 µM; in assay [7] it was above 46 µM; in assay [15], 5.01 µM (active); in assay [17] it was 0.316 µM (active). The Potency in [11] is 8.91 µM (active); in [12] it was 10 µM (active). Moreover, the activity change, negative = inhibition in assay [2] was -9.78%; in assay [4], 15.4%. Further, the activity, negative = inhibition in assay [5] is -0.369%. Further, the Potency entry in assay [8], in assay [9], in assay [16], in [18] and in assay [19] was “inactive” throughout. Moreover, the outcome in assay [14] was inactive.

On to `O=c1c(-c2ccccc2)nc2cnc(Oc3cccc(Cl)c3)nc2n1C1CC1`, for which the Potency in assay [1] is above 11.4 µM; in [3], 1.58 µM (active); in assay [6], above 9.22 µM; in assay [7] it was above 46 µM. Further, the activity change, negative = inhibition in assay [2] was -15.1%; in assay [4], 10.9%. The activity, negative = inhibition in assay [5] was -5.81%. The Potency result in assay [8], in [9], in assay [10], in assay [11], in assay [12] and in [13] was “inactive” in each case. In [14], the result was inactive.

`Cc1nc2cnc(Oc3cccc(Cl)c3)nc2n(C2CC2)c1=O`: the Potency in assay [1] was above 11.4 µM; in assay [3], 6.31 µM (active); in assay [6] it was above 9.22 µM; in assay [7], above 46 µM. For the same compound, the activity change, negative = inhibition was -22.3% in assay [2] and -5.3% in assay [4]. Moreover, in [5], the activity, negative = inhibition was -13.7%. The Potency result in assay [8], in [9], in assay [10], in [11], in [12] and in assay [13] was “inactive” in each case. Also, the result in [14] was inactive.
